Measured values reported in PubChem BioAssay AID1159580 (chemical genetic matrix, 2015).
Several values for one entry are separate records, joined by “and”; a condition that tells them apart may be missing. Identical values can stand only once. About 2,000 (36%) of roughly 5,500 compounds were called active. Inconclusive results (about 18%) are left out. Rule as the data show it: active = normalized growth mostly below about 0.91 (no sharp cut-off); inconclusive = no clear call, values can overlap the other calls; inactive = mostly above about 0.92. The list shows a part of the results.

Experiment: chemical genetic growth profiling, strain panel (AID 1159580);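 also: tested at 20 µM; growth read once vehicle control cultures reached saturation at 30 °C; 1 = growth at the plate median or of vehicle wells; lower values mean less growth of the strain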
Conditions: S. cerevisiae deletion strains, growth OD

Measured: normalized growth

CC(=O)Oc1c(C)c(C)c2c(c1C)CCC(C)(CCCC(C)CCCC(C)CCCC(C)C)O2 (stereo unspecified)
inactive: locus YAL021C, strain ccr4, hits give low values 1 | locus YAL026C, strain drs2, hits give low values 0.982 | locus YAL030W, strain snc1, hits give low values 0.976 | locus YBL061C, strain skt5, hits give low values 0.995 | locus YBR009C, strain hhf1, hits give low values 0.957 | locus YBR021W, strain FUR4, hits give low values 1.03 | locus YBR023C, strain chs3, hits give low values 0.99 | locus YBR171W, strain sec66, hits give low values 1 | locus YBR229C, strain ROT2, hits give low values 1.02 | locus YBR231C, strain swc5, hits give low values 0.995 | locus YBR279W, strain paf1, hits give low values 0.985 | locus YCL011C, strain gbp2, hits give low values 0.975 | locus YCL016C, strain dcc1, hits give low values 0.985 | locus YCL029C, strain bik1, hits give low values 0.995 | locus YCL061C, strain MRC1, hits give low values 0.998 | locus YCL069W, strain vba3, hits give low values 0.982 | locus YCR088W, strain abp1, hits give low values 0.978 | locus YDL005C, strain med2, hits give low values 0.979 | locus YDL035C, strain GPR1, hits give low values 1.01 | locus YDL040C, strain nat1, hits give low values 0.98 | locus YDL074C, strain BRE1, hits give low values 1 | locus YDL101C, strain DUN1, hits give low values 1.03 | locus YDL134C, strain PPH21, hits give low values 1.02 | locus YDL185W, strain tfp1, hits give low values 0.983 | locus YDL192W, strain arf1, hits give low values 1.01 | locus YDR001C, strain nth1, hits give low values 0.98 | locus YDR069C, strain doa4, hits give low values 0.983 | locus YDR101C, strain arx1, hits give low values 0.983 | locus YDR137W, strain rgp1, hits give low values 0.961 | locus YDR150W, strain NUM1, hits give low values 1.02 | locus YDR159W, strain sac3, hits give low values 0.968 | locus YDR162C, strain NBP2, hits give low values 1.03 | locus YDR195W, strain ref2 0.946 | locus YDR297W, strain sur2, hits give low values 0.987 | locus YDR318W, strain mcm21, hits give low values 1.01 | locus YDR334W, strain swr1, hits give low values 0.988 | locus YDR335W, strain msn5, hits give low values 0.993 | locus YDR388W, hits give low values 0.992 | locus YDR392W, strain spt3, hits give low values 1.03 | locus YDR502C, strain sam2, hits give low values 0.991 | locus YEL003W, strain gim4, hits give low values 0.983 | locus YEL037C, strain rad23, hits give low values 0.985 | locus YEL061C, strain CIN8 (second series), hits give low values 0.975 | locus YEL061C, strain CIN8, hits give low values 1.01 | locus YER015W, strain faa2, hits give low values 0.984 | locus YER016W, strain bim1, hits give low values 0.992 | locus YER110C, hits give low values 0.99 | locus YER111C, strain swi4, hits give low values 0.985 | locus YER155C, strain BEM2 (second series), hits give low values 1.01 | locus YER155C, strain BEM2, hits give low values 1.01 | locus YER167W, strain BCK2, hits give low values 1.02 | locus YFR010W, strain ubp6, hits give low values 0.981 | locus YGL078C, strain dbp3, hits give low values 0.993 | locus YGL086W, strain mad1, hits give low values 0.991 | locus YGL167C, strain pmr1, hits give low values 0.971 | locus YGL173C, strain kem1, hits give low values 0.99 | locus YGL227W, strain vid30, hits give low values 0.974 | locus YGL240W, strain doc1, hits give low values 1 | locus YGL248W, strain PDE1, hits give low values 1.03 | locus YGL253W, strain hxk2, hits give low values 0.977 | locus YGR078C, strain PAC10, hits give low values 1.03 | locus YGR135W, strain pre9, hits give low values 1.01 | locus YGR229C, strain SMI1, hits give low values 1.01 | locus YGR252W, strain gcn5, hits give low values 0.978 | locus YHR013C, strain ard1, hits give low values 0.949 | locus YHR027C, strain rpn1, hits give low values 0.989 | locus YHR030C, strain SLT2, hits give low values 1.02 and 1 | locus YHR079C, strain IRE1 (second series), hits give low values 1 | locus YHR079C, strain IRE1, hits give low values 0.964 | locus YHR094C, strain hxt1, hits give low values 0.989 | locus YHR129C, strain ARP1, hits give low values 1.02 | locus YHR142W, strain chs7, hits give low values 0.987 | locus YHR200W, strain rpn10, hits give low values 0.989 | locus YIL066C, strain RNR3, hits give low values 1.03 | locus YIL073C, strain SPO22, hits give low values 0.994 | locus YIL125W, strain kgd1, hits give low values 0.991 | locus YIR030C, strain dcg1, hits give low values 1.01 | locus YJL092W, strain hpr5, hits give low values 0.98 | locus YJL095W, strain BCK1 (second series), hits give low values 0.991 | locus YJL095W, strain BCK1, hits give low values 1.05 and 0.989 | locus YJL115W, strain asf1, hits give low values 1 | locus YJL129C, strain trk1, hits give low values 0.987 | locus YJL134W, strain LCB3, hits give low values 1.02 | locus YJL154C, strain vps35, hits give low values 0.989 | locus YJL164C, strain tpk1, hits give low values 0.995 | locus YJL166W, strain qcr8, hits give low values 0.989 | locus YJL168C, strain set2, hits give low values 1 | locus YJL187C, strain SWE1 (second series), hits give low values 1.02 | locus YJL187C, strain SWE1, hits give low values 0.991 | locus YJR043C, strain POL32, hits give low values 1.03 | locus YJR066W, strain TOR1, hits give low values 0.945 | locus YKL009W, strain mrt4, hits give low values 1.01 | locus YKL068W, hits give low values 1.01 | locus YKL085W, strain MDH1 (second series), hits give low values 0.997 | locus YKL085W, strain MDH1, hits give low values 0.997 | locus YKL160W, strain elf1, hits give low values 1 | locus YKL190W, strain CNB1, hits give low values 1.02 | locus YKR001C, strain vps1, hits give low values 0.999 | locus YKR026C, strain gcn3, hits give low values 0.976 | locus YKR091W, strain srl3, hits give low values 0.977 | locus YLL001W, strain dnm1, hits give low values 0.99 | locus YLL026W, hits give low values 0.98 | locus YLL041C, strain sdh2, hits give low values 0.992 | locus YLR027C, strain aat2, hits give low values 0.99 | locus YLR039C, strain RIC1, hits give low values 1.08 | locus YLR058C, strain SHM2, hits give low values 1.03 | locus YLR102C, strain apc9, hits give low values 0.993 | locus YLR113W, strain HOG1, hits give low values 0.949 | locus YLR221C, strain rsa3, hits give low values 1 | locus YLR258W, strain gsy2, hits give low values 0.97 | locus YLR262C, strain YPT6 (second series), hits give low values 0.989 | locus YLR262C, strain YPT6, hits give low values 1.09 | locus YLR268W, strain sec22, hits give low values 0.984 | locus YLR320W, strain mms22, hits give low values 0.984 | locus YLR330W, strain CHS5, hits give low values 1.02 | locus YLR342W, strain FKS1 (second series), hits give low values 1.04 | locus YLR342W, strain FKS1, hits give low values 0.979 | locus YLR357W, strain rsc2, hits give low values 1.01 | locus YLR370C, strain arc18, hits give low values 1 | locus YLR371W, strain rom2, hits give low values 0.981 | locus YLR384C, strain iki3, hits give low values 0.991 | locus YLR418C, strain cdc73, hits give low values 1.01 | locus YML016C, strain PPZ1, hits give low values 1.02 | locus YML032C, strain rad52, hits give low values 1.01 | locus YML120C, strain ndi1, hits give low values 1.01 | locus YML124C, strain tub3, hits give low values 0.991 | locus YMR058W, strain fet3, hits give low values 1.01 | locus YMR078C, strain ctf18, hits give low values 1 | locus YMR125W, strain sto1, hits give low values 1 | locus YMR129W, hits give low values 0.975 | locus YMR205C, strain PFK2, hits give low values 0.96 | locus YMR223W, strain ubp8, hits give low values 1.01 | locus YMR231W, strain pep5, hits give low values 0.976 | locus YMR307W, strain GAS1, hits give low values 1.07 | locus YNL067W, strain RPL9B, hits give low values 1.03 | locus YNL071W, strain lat1, hits give low values 1 | locus YNL183C, strain NPR1, hits give low values 0.949 | locus YNL209W, strain ssb2, hits give low values 0.986 | locus YNL233W, strain BNI4, hits give low values 1.01 | locus YNL248C, strain rpa49, hits give low values 1.05 | locus YNL250W, strain rad50, hits give low values 1 | locus YNL271C, strain bni1, hits give low values 0.995 | locus YNL298W, strain CLA4, hits give low values 0.995 | locus YNL307C, strain MCK1, hits give low values 0.987 | locus YNL322C, strain KRE1 (second series), hits give low values 0.99 | locus YNL322C, strain KRE1, hits give low values 1.02 | locus YNR049C, strain mso1, hits give low values 0.986 | locus YNR052C, strain pop2, hits give low values 0.984 | locus YOL012C, strain htz1 0.81 | locus YOL147C, strain pex11, hits give low values 0.991 | locus YOR001W, strain rrp6, hits give low values 1.01 | locus YOR061W, strain CKA2, hits give low values 1.03 | locus YOR069W, strain VPS5, hits give low values 1.01 | locus YOR070C, strain gyp1, hits give low values 0.988 | locus YOR080W, strain dia2, hits give low values 0.992 | locus YOR083W, strain WHI5, hits give low values 1.01 | locus YOR106W, strain vam3, hits give low values 0.977 | locus YOR136W, strain idh2, hits give low values 0.98 | locus YOR144C, strain elg1, hits give low values 0.986 | locus YOR184W, strain ser1, hits give low values 0.99 | locus YOR231W, strain MKK1, hits give low values 0.978 | locus YOR265W, strain rbl2, hits give low values 0.988 | locus YOR270C, strain vph1, hits give low values 0.976 | locus YOR290C, strain snf2, hits give low values 1.01 | locus YOR316C, strain cot1, hits give low values 0.997 | locus YPL051W, strain arl3, hits give low values 1.01 | locus YPL078C, strain atp4, hits give low values 0.995 | locus YPL106C, strain sse1, hits give low values 1.05 | locus YPL240C, strain hsp82, hits give low values 0.995 | locus YPL241C, strain CIN2, hits give low values 1.02 | locus YPL256C, strain CLN2, hits give low values 1.05 | locus YPR119W, strain clb2, hits give low values 0.995 | locus YPR141C, strain kar3, hits give low values 1 | locus YPR163C, strain tif3, hits give low values 0.991 | locus YPR167C, strain met16, hits give low values 0.995 | strain wtn01, hits give low values 0.977
